Shown are actives, neighbours in structure and some others; about 1.7% of the full set was active somewhere.
F508del corr – F508del CFTR correction, initial screen, CFBE line, single point. activity (quench increase), % at 7.58 µM. CFBE cells, YFP halide quenching; stimulated with forskolin plus potentiator P3; % fluorescence drop versus neutral controls. 0.36% of 350,000 active. AID 720511, 2013;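 active means mean added fluorescence quench of at least 8% versus neutral control, with both replicates also reaching 8%; inconclusive means only one of the mean or replicate conditions met; inactive means mean below 8% and not both replicates reaching 8%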;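 further: cells transiently co-express mutant CFTR-F508del with the halide-sensitive YFP; corrector assay measuring rescue of mutant channel to the surface after 24 h compound exposure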
FGF22 binding – binders of human FGF22 protein, primary screen, FGF22 synaptogenesis inhibitor project, biophysical, thermal shift, single point | recombinant FGF22 thermal shift, SYPRO orange fluorescence; percent of sucrose octasulfate shift, DMSO zero | activity (Tm shift, normalised), % at 9.99 µM | 1.5% of 340,000 active | AID 651658, 2012;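 active means mean Tm shift, scaled 0 neutral to 100 positive control, at about 1.3% or above, every replicate too, limit read from the data; inconclusive means no clear call, values can overlap the other calls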
Target sequence (Q9HCT0 whole entry, looked up): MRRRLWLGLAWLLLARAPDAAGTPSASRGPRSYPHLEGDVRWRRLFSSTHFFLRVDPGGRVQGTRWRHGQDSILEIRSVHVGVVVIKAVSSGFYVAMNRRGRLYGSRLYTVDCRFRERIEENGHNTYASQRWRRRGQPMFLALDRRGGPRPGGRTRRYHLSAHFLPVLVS
Vif inh – HIV Vif self-association inhibitors, primary screen, imaging, HEK293T, single point. 0.35% of 340,000 active. HEK293T cells, Vif self-association by quenched fluorescence, 24 h. inhibition, % at 7.49 µM; in the data active means inhibition above about 50%, passing the limit was not always enough; inconclusive means no clear call, values can overlap the other calls; inactive means below about 31%
* = called active by the depositor; u = inconclusive; x = not tested or not shown.

SMILES	F508del corr	FGF22 binding	Vif inh
O=c1oc2ccccc2c(Nc2cc3ccccc3cc2O)c1[N+](=O)[O-]	8.5*	0.2	-12.2
C/C(=N\NC(=O)CCc1c(C)n[nH]c1C)c1ccc([N+](=O)[O-])cc1	-0.9	0.1	-31.6
CS(=O)(=O)N(CC1CCC1)C[C@H]1N[C@@H](CO)[C@H]1c1ccccc1	0.8	x	x
CC(C)Cn1c(N)c(C(=O)COC(=O)c2ccc(O)cc2)c(=O)n(C)c1=O	4.2	-0.1	1.8
CC(=O)c1sc(NC(=O)c2ccc(C)c(C)c2)nc1C	1.1	43.7*	-7.7
O=C(CCc1c[nH]c2ccccc12)Nc1ccc(Nc2ccccc2)cc1	-2.9	1.4*	x
C[C@@H]1CN([C@H](C)CO)C(=O)c2cc(-c3ccncc3)cnc2O[C@H]1CN(C)C(=O)c1ccncc1	-0.2	-0.1	x
C[C@H]1CCCCO[C@@H](CN(C)C)[C@@H](C)CN([C@@H](C)CO)C(=O)c2cc(NC(=O)NC3CCCCC3)ccc2O1	-4.2	-0.2	x
Cc1noc(C)c1S(=O)(=O)Nc1ccc2c(c1)C(=O)N([C@H](C)CO)C[C@H](C)[C@H](CN(C)S(=O)(=O)c1c(C)noc1C)OCCCC[C@H](C)O2	1.1	-0.4	x
C=CCNC(=S)Nc1ccc(Br)cc1F	x	0.4	-0.3
O=C(c1cccnc1)N1CCN(C/C=C/c2ccccc2)CC1	-4.5	43.3*	-2.8
O=C(CNc1ccc(F)cc1Cl)Nc1cccc(S(=O)(=O)N2CCCCC2)c1	2.4	0.2	-5.9
CCCNC(=O)[C@H]1[C@H](CO)[C@H]2Cn3c(ccc(C4=CCCCC4)c3=O)[C@H]2N1C(=O)c1cnccn1	-1.2	x	x
CCOCC(=O)NC1CCc2cc(OC(=O)COCC)c(OC)c(OC)c2-c2ccc(SC)c(=O)cc21 (configuration not stated)	-1.2	-0.3	95.3*
C[C@H]1CN([C@@H](C)CO)C(=O)c2cccc(NC(=O)Nc3ccc(F)cc3)c2O[C@@H]1CN(C)C(=O)Nc1ccc(F)cc1	0.3	0.0	x
O=C(CSc1nnnn1C1CCCCC1)Nc1ccc(F)cc1	-3.7	43.1*	-0.3
C[C@@H]1CN([C@@H](C)CO)C(=O)Cc2cc(NS(=O)(=O)c3ccc(Cl)cc3)ccc2O[C@H]1CN(C)S(=O)(=O)c1cccs1	-1.1	-0.2	x
Cc1ccc(Nc2nc(-c3sc(C)nc3C)cs2)cc1	18.7*	0.0	4.6
C[C@@H]1CN([C@@H](C)CO)C(=O)c2cc(NS(=O)(=O)c3cn(C)cn3)ccc2O[C@@H](C)CCCCO[C@H]1CN(C)S(=O)(=O)c1ccc(F)cc1	-2.0	-0.4	x
O=C(C[C@@H]1CC[C@H]2[C@@H](COC[C@H](O)CN2C(=O)Nc2ccc3c(c2)OCO3)O1)N1CCN(c2ccccc2)CC1	0.4	-0.1	x
CC(C)(O)c1cn([C@@H]2C[C@@H]3O[C@@H](CO)CC[C@@H]3O[C@@H]2CCc2ccc(-c3ccncc3)cc2)nn1	2.0	x	x
c1ccc2c(NCCCN3CCOCC3)c3ccccc3nc2c1	10.9*	0.2	x
CC(C)(C)c1cc(C(=O)N/N=C/c2ccco2)n[nH]1	x	x	62.1*
O=C(Nc1nccs1)[C@H]1[C@H](CO)[C@H]2Cn3c(ccc(-c4ccncc4)c3=O)[C@H]2N1CC1CCCC1	2.3	x	x
C[C@@H]1CN([C@H](C)CO)C(=O)c2cc(-c3cccnc3)cnc2O[C@@H]1CN(C)C(=O)Nc1ccc(C(F)(F)F)cc1	-1.1	0.0	x
SMILES	F508del corr	FGF22 binding	Vif inh
Nc1c(N(Cc2ccco2)C(=O)COc2ccc(Cl)cc2)c(=O)[nH]c(=O)n1Cc1ccccc1	2.2	0.1	-10.3
COc1ccccc1CNCC(=O)Nc1cc(S(=O)(=O)N2CCCCC2)ccc1C	0.7	0.0	0.0
O=C(OCC(=O)N1CCC(Cc2ccccc2)CC1)c1ccccc1O	0.4	43.1*	1.7
O=C(COc1ccc(Cl)cc1)NCc1nnc(SCC(=O)N2CCCCCC2)o1	-1.1	43.0*	-9.3
N/C(=N\OC(=O)c1ccc([N+](=O)[O-])cc1)c1cccnc1	x	0.0	-1.2
O=C(COc1ccc(F)cc1Cl)Nc1cccc(S(=O)(=O)N2CCCCCC2)c1	8.8*	-0.2	-9.4
CCCCCCn1c(N(CC)CC)nc2c1c(=O)[nH]c(=O)n2C	x	x	51.7*
COc1ccc(-n2c(=O)/c(=C\c3cccs3)s/c2=C(/C#N)C(=O)NCCN2CCOCC2)cc1	-2.8	43.4*	0.4
CCC(=O)Nc1ccc2c(c1)C(=O)N(C)C[C@@H](OC)[C@H](C)CN(Cc1ccc(-c3ccccn3)cc1)[C@H](C)CO2	0.0	0.2	x
CCCNC(=O)N1C[C@H]2[C@@H](c3ccccc31)[C@H](CO)N2C(=O)Nc1ccccc1	0.3	-0.5	x
COc1ccc(CCNC(=O)c2cc(S(=O)(=O)N3CCCCC3)ccc2Cl)cc1	1.7	-0.1	-0.3
NS(=O)(=O)c1ccc(NCc2cnc3ccccc3c2)cc1	-2.3	0.2	19.3
O=C(COC(=O)CCC(=O)c1ccc(F)cc1)Nc1ccccc1	-0.4	0.0	-0.2
CCCNC(=O)[C@@H]1[C@@H](CO)[C@@H]2Cn3c(ccc(-c4ccccc4)c3=O)[C@H]1N2C(=O)CC1CC1	0.1	-0.2	x
COc1cccc(-c2ccc3c(c2)[C@@H]2[C@@H](CCN2C(=O)c2cccc(F)c2)[C@@H](CO)N3)c1	0.3	-0.5	x
O=C(COc1ccc(Cl)cc1)NCc1nnc(SCC(=O)N2CCCC2)o1	0.1	43.3*	-14.0
Cc1cc2nc(SCC(=O)Nc3ccccc3C(=O)O)[nH]c2cc1C	0.3	2.2*	-1.9
Cc1noc(NS(=O)(=O)c2ccc(N/C=C\C(=O)c3ccccc3)cc2)c1C	11.9*	x	4.4
O=C(c1cccnc1Cl)N1CCOCC1	-3.2	43.6*	7.2
Cc1cccc(-c2ccc([C@H]3[C@H]4CN(CCC(F)(F)F)CCCCN4[C@H]3CO)cc2)c1	-2.2	x	x
Cc1c(-c2cccc(NC(=O)c3ccco3)c2)nc2ncccn12	-2.1	44.3*	-6.5
CCN(CC)C(=O)CN1C(=O)c2cccc3cccc(c23)C1=O	-2.1	43.1*	16.3
CC1CCN(S(=O)(=O)c2ccc(C(=O)Nc3nnc(-c4ccco4)o3)cc2)CC1	3.7	0.1	5.3
Cc1cccc(N(C)S(=O)(=O)c2ccc(-c3cc(C)no3)s2)c1	11.9*	-0.1	6.8
CCCC(=O)Nc1nnc(CCOC)s1	0.4	-0.2	12.4
SMILES	F508del corr	FGF22 binding	Vif inh
Cc1[nH]c2ccccc2c1C(=O)NS(=O)(=O)Nc1ccccc1	-3.7	43.4*	12.1
COc1ccc(CN2C[C@@H](C)[C@H](OC)CN(C)C(=O)c3cc(NC(=O)C4CC4)ccc3OC[C@H]2C)cc1	-0.8	0.2	x
CN(C)CCCN(Cc1cc2cc3c(cc2[nH]c1=O)OCO3)C(=S)Nc1ccccc1	0.4	43.0*	-5.1
Cc1cc(C2=NNC(=NCc3ccccc3)SC2)c(C)n1-c1c(C)n(C)n(-c2ccccc2)c1=O	0.5	0.1	3.7
O=C(Nc1cc(S(=O)(=O)N2CCCCC2)ccc1Cl)C1=NN(c2ccccc2)C(=O)CC1	-0.7	0.0	0.0
Cc1ccc(S(=O)(=O)Nc2ccc3c(c2)C(=O)N([C@@H](C)CO)C[C@@H](C)[C@H](CN(C)S(C)(=O)=O)OCCCC[C@@H](C)O3)cc1	-2.5	0.2	x
Cc1nc(C2COc3ccccc3O2)sc1C(=O)O (configuration not stated)	1.1	0.0	-5.6
Cc1cc(C(=O)Nc2cccc3c2O[C@H](CN(C)C(=O)Nc2c(C)noc2C)[C@@H](C)CN([C@H](C)CO)C3=O)n(C)n1	-2.3	-0.3	x
COc1ccccc1NC(=O)N1C[C@@H](O)COC[C@@H]2O[C@H](CC(=O)NCc3ccccc3)CC[C@H]21	-0.4	0.1	x
CCCC(=O)Nc1ccc2c(c1)OC[C@@H](C)N(CCc1ccccc1)C[C@H](C)[C@H](OC)CN(C)C2=O	-0.3	x	x
